Screens (PubChem BioAssay)
Anthrax LF prot = blocks Bacillus anthracis lethal factor protease; multiplex microsphere protease cleavage assay, LF; P15917; inhibition, % at 10 µM; actives 0.12% (n = 360,000)
DUSP3 inh = blocks human VHR1 dual specificity phosphatase; P51452; recombinant VHR phosphatase, pNPP absorbance; inhibition, % at 13.3 µM; actives 0.52% (n = 290,000); AID 1654; in the data active = inhibition above about 50%
Target sequence (P51452 whole entry, looked up): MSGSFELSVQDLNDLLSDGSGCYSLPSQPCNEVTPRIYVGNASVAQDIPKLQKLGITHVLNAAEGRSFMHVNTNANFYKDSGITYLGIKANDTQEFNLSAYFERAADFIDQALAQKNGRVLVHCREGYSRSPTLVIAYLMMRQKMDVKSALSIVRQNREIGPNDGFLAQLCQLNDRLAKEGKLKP
BoNT A protease = blocks Botulinum neurotoxin A light chain protease; multiplex microsphere protease substrate cleavage, flow cytometry; inhibition, % at 10 µM; actives 0.17% (n = 360,000)
BoNT-F LC inh = inhibitors of Botulinum neurotoxin F light chain protease; Multiplex microsphere protease cleavage assay, flow cytometry; inhibition, % at 10 µM; actives 0.22% (n = 360,000); in the data active = inhibition above about 35%, passing the limit was not always enough; inconclusive = no clear call, values can overlap the other calls
MazF activator = activators of E. coli MazEF toxin-antitoxin RNase; P0AE70; FAM/BHQ RNA-DNA oligo cleavage fluorescence, 5 h; activation, % at 20 µM; actives 0.32% (n = 350,000); AID 504720; in the data active = activation above about 50%
Target sequence (P0AE70 whole entry, looked up): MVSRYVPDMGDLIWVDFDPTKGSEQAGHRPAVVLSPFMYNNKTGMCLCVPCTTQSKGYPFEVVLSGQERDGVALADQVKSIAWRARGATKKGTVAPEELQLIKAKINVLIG
Autofluor counter = compound fluorescence in toxin protease inhibitor counterscreen. compound autofluorescence counterscreen, microsphere flow cytometry; active compounds read high. fluorescence intensity (concentration not given with the values). actives 3.1% (n = 360,000). AID 624483; in the data active = fluorescence intensity above about 16000; inconclusive = no clear call, values can overlap the other calls
Numbers stand for hits; - = inactive; ? = inconclusive; . = not tested or not shown. In the library only some 4.1% were active in any assay of this set; here they are far more common. Rule as the data show it, unless noted: active = inhibition above about 30%; inconclusive = no clear call, values can overlap the other calls; inactive = below that.

SMILES	Anthrax LF prot	DUSP3 inh	BoNT A protease	BoNT-F LC inh	MazF activator	Autofluor counter
CN1CCN(S(=O)(=O)Cc2ccc(Cl)cc2)CC1	?	-	-	36	-	-
CCc1ccccc1OCC(=O)Nc1ccc(N2CCCC2)cc1C	-	.	-	-	-	23739
CCCCCN1C(=O)/C(=C/c2c(N3CCc4ccccc4C3)nc3ccccn3c2=O)SC1=S	-	.	-	-	-	21934
C=CCNC(=O)c1cc(-c2ccc(Br)cc2)on1	-	-	-	-	-	22477
CC(=O)Nc1ccc(OC(=O)c2cccs2)cc1	-	-	?	-	-	16646
Nc1c(C(=O)O)nnn1Cc1ccccc1	-	-	-	-	-	-
NS(=O)(=O)c1ccc(CNC(=O)COc2ccc3c4c(c(=O)oc3c2)CCCC4)cc1	-	-	-	-	165	-
O=c1c2ccccc2nc(N2CCCC2)n1-c1ccc(Cl)cc1	-	-	-	-	-	22940
C=C(C)C1CC=C(C)/C(=N/NC(=O)CNc2ccc(OCC)cc2)C1 (configuration not stated)	-	-	?	-	-	21006
CCCn1c(C(CO)Nc2nc(C)cs2)nc2ccccc21 (configuration not stated)	-	59	-	-	-	-
CCCOc1ccc(NC(=O)CC2C(=O)N(c3ccc(OCC)cc3)C(=S)N2C2CC2)cc1 (configuration not stated)	-	-	-	-	-	-
CCSc1nc(O)c(CC)c(=O)n1C(C)CC (configuration not stated)	-	-	-	-	-	22314
Cc1ccc(NC(=O)CN2C(=O)S/C(=C\c3cccn3-c3cccc(C(=O)O)c3)C2=O)cc1C	-	.	-	-	-	-
O=C(CCc1nnc2ccc(NCc3ccco3)nn12)N1CCN(c2ccc(F)cc2)CC1	-	-	-	-	-	-
CCOC(=O)N1CCN(C(=O)C2CC(c3cc(OC)ccc3OC)=NO2)CC1 (configuration not stated)	-	-	?	-	-	23965
CCCNC(=O)c1c(N)n(-c2cccc(OC)c2)c2nc3ccccc3nc12	-	-	?	-	-	20561
Cc1ccc(C)c(NC(=S)NNC(=O)c2csc3c2CCC(C)C3)c1 (configuration not stated)	-	-	-	-	-	-
Cc1ccc(S(=O)(=O)NCCC(=O)NNC(=O)COc2ccccc2Cl)cc1C	-	.	-	-	-	-
COCC(=O)NC1CCN(S(=O)(=O)c2ccc(C(=O)O)cc2)CC1	-	-	-	-	-	20353
CCc1cc(Cn2nc(-c3ccccc3)cc2C(=O)NCc2cccs2)on1	-	.	-	-	-	-
CCN(CCO)c1cc(Cl)nc(SC)n1	-	-	-	-	-	24730
CCOC(=O)N1CCN(S(=O)(=O)c2ccc(OCC(=O)OC)c(C)c2)CC1	-	-	-	-	-	25177
COc1cccc(C(=O)Cn2c(Br)nc3c2c(=O)n(C)c(=O)n3C)c1	-	-	-	-	-	-
C/C(CCc1ccccc1)=N\NC(=S)NCCc1ccccc1	-	50	-	-	-	-
O=C(c1cccs1)c1coc2ccc(O)c(CN(CCO)CCO)c12	-	-	-	-	-	21865
SMILES	Anthrax LF prot	DUSP3 inh	BoNT A protease	BoNT-F LC inh	MazF activator	Autofluor counter
O=C(Nc1ccccc1Cl)c1c(F)c(F)c(F)c(F)c1F	-	.	-	-	-	-
COC(=O)c1oc2c(c1C)C(=O)CC(C)(C)C2	-	-	-	-	-	-
COc1ccc(CNc2nc3c(c(=O)n(Cc4ccc(Cl)cc4)c(=O)n3C)n2C)cc1	-	-	-	-	-	16319
CC1Oc2ccccc2N(Cc2ccccc2Cl)C1=O (configuration not stated)	-	-	-	-	-	23481
O=c1[nH]c(=O)n2ncnc2[nH]1	-	.	-	-	-	-
CC(C)CC(=O)N1CCC(O)(CS(=O)(=O)Cc2ccccc2Cl)CC1	-	-	?	-	-	21027
Cc1cc(C)c(S(=O)(=O)N2C[C@H]3CON(C)[C@H]3C[C@H]2c2ccc(N3CCCCC3)cc2)c(C)c1	-	.	-	-	.	34680
CCN1C(c2ccccc2)=C(c2ccccc2)S/C1=C\C=C1/SC(=S)N(C)C1=O	44	.	98	-	-	-
CCOC(=O)C1=C(CC)OC(N)=C(C#N)C1c1ccc(OC)cc1OC (configuration not stated)	-	-	?	-	-	19947
CC1=C(C(=O)N(C(C)C)C(C)C)CC(CC(=O)NC2CC2)C(=O)N1CCCN1CCCC1=O (configuration not stated)	-	.	-	-	.	-
Nc1cc(Br)c(N)c(Br)c1	-	-	-	-	-	24247
Cc1nnc(SCC(=O)Nc2ccc3c(c2)OCCO3)s1	-	-	-	-	-	21759
CN1C=CC(=O)[C@@H](OC(=O)Nc2ccc(Br)cc2)[C@H]1c1ccccc1Br	-	.	-	-	-	-
CC1CN(C(=O)COC(=O)/C=C/c2ccccc2)CC(C)O1 (configuration not stated)	-	.	-	-	-	-
c1ccc(-c2nnnn2-c2ccccc2)cc1	-	-	-	-	-	-
CCOC(=O)C(C)n1cnc2c(nnn2Cc2ccc(C)cc2)c1=O (configuration not stated)	-	-	?	-	-	20875
O=C(CN1CCN(CC(=O)Nc2ccc3c(c2)OC2(CCCCC2)O3)CC1)Nc1cccc(F)c1	-	.	-	-	-	-
CCOc1ccccc1C(=O)NCC(=O)NNC(=O)CN(C)S(=O)(=O)c1ccc(Cl)cc1	-	.	-	-	-	-
Cc1ccccc1OCCn1cc(C=O)c2ccccc21	-	-	-	?	-	-
Cc1cc(OCC(=O)Nc2ccncc2)cc(C)c1Cl	-	-	-	-	-	-
CC1Oc2ccccc2N(Cc2ccccc2F)C1=O (configuration not stated)	.	-	.	.	.	.
CCCCCCOC(=O)Cc1c(C)nc(N)[nH]c1=O	-	-	-	-	-	-
O=C(CN1C(=O)C2CCCCC2C1=O)Nc1cc(C(F)(F)F)ccc1N1CCCC1 (configuration not stated)	-	.	-	-	-	?
Nc1nc(NCCOCCO)nc(N2CCCCCC2)c1[N+](=O)[O-]	-	-	-	-	-	-
COc1ccccc1NC(=O)CNC(=O)c1ccccc1C	-	-	-	-	-	24190
SMILES	Anthrax LF prot	DUSP3 inh	BoNT A protease	BoNT-F LC inh	MazF activator	Autofluor counter
COC(=O)c1ccccc1NC(=O)CC(=O)Nc1ccccc1C(=O)OC	-	.	-	-	-	-
C[C@H](NS(=O)(=O)c1c(Cl)cccc1Cl)C(=O)NNC(=O)COc1ccccc1F	-	.	-	-	-	-
Cn1c(SCC(=O)NCC2CCCO2)ncc(C(=O)Nc2ccc(Cl)cc2)c1=O (configuration not stated)	-	.	-	-	-	-
CN(C)CCN(C(=O)c1cccs1)c1nc2cc3c(cc2s1)OCCO3	-	-	-	-	-	-
Cc1ccc2c(COC(=O)c3ccccc3Br)cc(=O)oc2c1	-	60	-	-	-	-
Cn1ncc(Br)c1C(=O)Nc1c(F)c(F)cc(F)c1F	-	-	?	-	-	21682
Cn1c(O)c(/C=C2\C=Nc3ccccc32)c(=O)n(C)c1=O	-	-	-	-	141.1	-
COCCn1nnnc1C(C(C)C)N(Cc1ccccc1)Cc1cc2cc(OC)ccc2[nH]c1=O (configuration not stated)	-	-	-	-	-	-
CCN(CC)C(=O)c1cccc(-c2csc(C(C)(NC(C)=O)c3ccccc3)n2)c1 (configuration not stated)	-	.	-	-	.	-
